# From PubChem BioAssay (NCI)
# This is part of a sample that, as a whole, favours compounds with a hit. Of some 83,000 tested, about 20% had one in any assay.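 Results are percent growth after 48 hours of single-concentration exposure. 100 means growth as in untreated cells, lower positive values show inhibition; negative values down to -100 show cell death.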 Calls of active or inactive are those of the source. The calls were made as follows: active = growth percent below 10; inactive = the rest.
# System: HL-60(TB) leukemia
# Assay: NCI-60 one-dose screen, 48 h (100 = growth as untreated, 0 = no growth, -100 = all killed)
# Conditions: 10 µM unless noted
row,SMILES,growth
1,CC(=O)Nc1ccc(S(=O)(=O)n2ccc(-c3ccc4c(c3)CCC(C)(C)O4)n2)cc1,91.9% (inactive)
2,CC(C)CNCC(=O)Nc1ccc(Cc2ccc(NC(=O)CNCC(C)C)cc2)cc1,38% (inactive)
3,FC(F)(F)c1ccc2c(Nc3cccc(C4CC(c5ccccc5)=NN4c4ccc(Cl)cc4)c3)ccnc2c1 (stereo not given),36.5% (inactive)
4,CC(C)CCOc1ccc(-c2n[nH]c(C(F)(F)F)c2-c2cncc(C#N)c2)c(O)c1,3.64% (active)
5,Cn1c(/C=C/[N+](=O)[O-])cc2ccccc21,53.4% (inactive)
6,O=C(Nc1ccccc1Cl)c1ccc(NC2=C(Cl)C(=O)N(C3CCCCC3)C2=O)cc1,-36.7% [30 µM] (active)
7,O=c1n(C2OC(CO)C(O)C2O)ccc2nccn12 (stereo not given),101% (inactive)
8,Nc1ccc(Cl)cn1,100% (inactive)
9,CS(=O)(=O)c1nsc(N)n1,105% (inactive)
10,O=C(Nc1ccccc1)Nc1ccccc1CNc1nc(Nc2ccc(OCCN3CCCC3)cc2)ncc1Cl,-31.2% (active)
11,C=CCOc1cccc(/C=C/C(=O)c2sc(Nc3cccnc3)nc2C)c1,43.3% (inactive)
12,Cc1[nH]c(C2CC(c3ccc(C(F)(F)F)c(F)c3)=NN2C)c(C)c1C(=O)NCC(F)(F)F (stereo not given),97.1% (inactive)
13,Cc1ccc(-c2nc3c(c(-c4ccccc4)nn3-c3ccccc3)c(-c3ccc(O)cc3)c2C#N)cc1,33% (inactive)
14,C[C@]12C=CC(=O)C=C1[C@@H](F)C[C@@H]1[C@@H]2[C@@H](O)C[C@@]2(C)[C@H]1CC[C@]2(O)C(=O)CO,107% (inactive)
15,Oc1ccc(CCC2CCNc3ccccc32)cc1 (stereo not given),86.9% (inactive)
16,C[C@H]1OC(=O)/C=C/[C@@H](O)[C@@H](O)CCCCCCCC[C@@H]1O,99.6% (inactive)
17,CCn1nc(C#Cc2c(C)ccc3c(Nc4ccc(Cl)cc4)nccc23)c2c(N)ncnc21,-16% (active)
18,c1ccc2c(c1)oc1cc3c(cc12)nnc1cccn13,108% (inactive)
19,CCN(CC)CCCNc1cc(OC)cc2nc3cc(Cl)ccc3nc12,-9.05% (active)
20,NS(=O)(=O)c1cn(-c2ncnc3nc[nH]c23)ccc1=O,79.5% (inactive)

row,SMILES,growth
1,CC1=C2CC/C(C)=C/CC[C@]3(C)O[C@H]3CC/C(C)=C/[C@H]2OC1,86.5% (inactive)
2,COc1cc(Cl)cc(-c2nn(-c3cccc(NC(=O)Nc4cc(C(F)(F)F)cc(C(F)(F)F)c4)c3)cc2-c2ccncc2)c1,-20.1% (active)
3,CC(=O)N1N=C(c2ccc(Nc3nc(Nc4ccc(F)cc4)nc(Nc4ccc(Cl)cc4)n3)cc2)CC1c1ccc(Cl)cc1 (stereo not given),166% (inactive)
4,Nc1ccccc1NC(=O)c1ccc(-n2nc(-c3ccccc3)c3ccccc32)cc1,-4.94% (active)
5,COc1cc(-c2nn(-c3ccc(Br)cc3)cc2CO)ccc1O,74.8% (inactive)
6,NC(=O)c1ccc(C2C3=C(CCCC3=O)OC3=C2C(=O)c2ccccc2C3=O)cc1 (stereo not given),-30.4% (active)
7,COc1ccc2c(c1)/C(=C/c1cc(OC)c(OC)c(OC)c1)C(=O)N2C,3.32% (active)
8,Cc1ccc(-c2cc(-c3cccnc3)[nH]c(=O)c2C#N)cc1,99% (inactive)
9,COS(=O)(=O)CCN(CCOS(C)(=O)=O)S(C)(=O)=O,82.9% (inactive)
10,FC(F)(F)c1nc2c(NCc3ccc(-c4ccccc4)cc3)cccc2[nH]1,21.1% (inactive)
11,COc1ccc(Cn2cc3c(c2-c2cc(OC)c(OC)c(OC)c2)CCc2c(CO)noc2-3)cc1,-36.2% (active)
12,CC(=O)[C@@H]1CC[C@]2(COS(=O)(=O)c3ccc(C)cc3)CC[C@]3(C)[C@H](CC[C@@H]4[C@@]5(C)CCCNC(C)(C)[C@@H]5CC[C@]43C)[C@@H]12,28.1% (inactive)
13,CCC#CC[C@H](O)C/C=C1/C(=O)C=C[C@@H]1C/C=C\CCCC(=O)OC,2.22% (active)
14,COc1cc([C@H](C)c2ccc3ccccc3c2)cc(OC)c1OC,-5.85% (active)
15,Cc1[nH]c(C(=O)Nc2ccc(C(=O)NCCN)cc2OC(C)C)c(Cl)c1Cl,-21.3% (active)
16,C[C@@H]1N=C(c2ccc(Cl)cc2Cl)Nc2nc3ccccn3c2C1=O,0.461% (active)
17,O=C(/C=C/c1ccccc1)Nc1ncc(Cc2ccccc2)s1,-45.3% (active)
18,CCCc1n(Cc2ccc3ccccc3c2)c2ccccc2[n+]1Cc1ccc2ccccc2c1,-64.2% (active)
19,c1ccc(CCn2nnc3c(Nc4ccc(N5CCOCC5)cc4)ncnc32)cc1,96.7% (inactive)
20,Cc1c(-c2ccc(-c3ccccc3F)cc2)nc2ccc(F)cc2c1C(=O)O,5.22% (active)
